Laboratory results reported in PubChem BioAssay (Tox21).
Results filed as inconclusive are left out. Activity calls are given as the source filed them. The call rests on the fitted dose curve; in most records, active means well fitted curve in the direction sought with a large enough effect in the repeat runs; inconclusive means weak or mixed curves; inactive means no such curve, though single readings can be large; an effect the other way counts as inactive or inconclusive.

What was measured:
[1] = A CellTox Green Cytotoxicity Assay to monitor cytotoxicity in HEK293 cells - 40 hour (AID 1224871); further: nearly all actives have a fitted effect of over 45% in size
In short: (§1)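 Each value comes from one timepoint of a single continuous run in which HEK293 cells with CellTox Green were exposed to compound for up to 40 h at 37 C, dye fluorescence rising with cell death.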

[2] = qHTS RealTime-Glo MT Cell Viability Assay in HEK293 cells - 16 hour (AID 1224872); further: top concentration of the series differs between compounds; nearly all actives have a fitted effect of over 50% in size
In short: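 Quantitative high-throughput screen of the Tox21 10K library in HEK293: cells and RealTime-Glo reagents plated together, compound added at 5 h, luminescence monitored through 40 h at 37 C.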

[3] = qHTS RealTime-Glo MT Cell Viability Assay in HepG2 cells - 8 hour (AID 1224873); further: nearly all actives have a fitted effect of over 55% in size
In short: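 HepG2 cells (600/well) mixed with RealTime-Glo MT reagent, settled 5 h at 37 C/5% CO2 before compound addition. Nonlytic NanoLuc luminescence from viable-cell prosubstrate reduction read repeatedly during 40 h treatment at 37 C.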

[4] = qHTS RealTime-Glo MT Cell Viability Assay in HEK293 cells - 40 hour (AID 1224874); details: RealTime-Glo luminescence; max response: active compounds read low; further: nearly all actives have a fitted effect of over 50% in size
In short: (§2)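 qHTS format; HEK293 cells with NanoLuc/prosubstrate reagent, 37 C/5% CO2 for 5 h pre-dosing; compounds 23 nL in DMSO; luminescence at each time point reflects viable cells.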

[5] = A CellTox Green Cytotoxicity Assay to monitor cytotoxicity in HEK293 cells - 24 hour (AID 1224875); further: series mostly up to about 77 µM; nearly all actives have a fitted effect of over 45% in size
In short: as §1

[6] = A CellTox Green Cytotoxicity Assay to monitor cytotoxicity in HepG2 cells - 16 hour (AID 1224876); further: nearly all actives have a fitted effect of over 45% in size
In short: (§3)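 Continuous culture of HepG2 cells with a membrane-impermeant DNA dye; rising fluorescence marks dead cells. Compound exposure lasted up to 40 h at 37 C, with reads every 8 h from 0 h.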

[7] = qHTS RealTime-Glo MT Cell Viability Assay in HepG2 cells - 32 hour (AID 1224877); further: nearly all actives have a fitted effect of over 55% in size
In short: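 Compound treatment began 5 h after plating HepG2 cells (600/well) with NanoLuc luciferase and prosubstrate. Plates stayed at 37 C for 40 h; luminescence was captured at six time points, 0 h through 40 h.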

[8] = A CellTox Green Cytotoxicity Assay to monitor cytotoxicity in HepG2 cells - 24 hour (AID 1224878); further: nearly all actives have a fitted effect of over 45% in size
In short: as §3

[9] = A CellTox Green Cytotoxicity Assay to monitor cytotoxicity in HepG2 cells - 40 hour (AID 1224879); further: nearly all actives have a fitted effect of over 40% in size
In short: as §3

[10] = qHTS RealTime-Glo MT Cell Viability Assay in HEK293 cells - 0 hour (AID 1224880)
In short: as §2
On the % scale 0 is the no-effect control and ±100 the full control effect.

COCC(=O)N(c1c(C)cccc1C)N1CCOC1=O
inactive: Potency [1] | Potency [2] | Potency [3] | max response [4] 0.893% | Potency [5] | Potency [6] | Potency [7] | Potency [8] | Potency [9] | outcome [10]

CCN(Cc1ccc(Cl)nc1)/C(=C/[N+](=O)[O-])NC
inactive: Potency [1] | Potency [2] | Potency [3] | max response [4] 2.66% | Potency [5] | Potency [6] | Potency [7] | Potency [8] | Potency [9] | outcome [10]

OC(Cn1cncn1)(c1ccc(F)cc1)c1ccccc1F (stereo not given)
inactive: Potency [1] | Potency [2] | Potency [3] | max response [4] -0.588% | Potency [5] | Potency [6] | Potency [7] | Potency [8] | Potency [9] | outcome [10]

Cc1ncc(CNC(=O)N(CCCl)N=O)c(N)n1
inactive: Potency [1] | Potency [2] | Potency [3] | max response [4] 2.69% | Potency [5] | Potency [6] | Potency [7] | Potency [8] | Potency [9] | outcome [10]

COC(=O)C(c1ccccc1)C1CCCCN1 (stereo not given)
inactive: Potency [1] | Potency [2] | Potency [3] | max response [4] 2.03% | Potency [5] | Potency [6] | Potency [7] | Potency [8] | Potency [9] | outcome [10]

COc1cc(OC)nc(Sc2cccc(Cl)c2C(=O)O)n1
inactive: Potency [1] | Potency [2] | Potency [3] | max response [4] 16.2% | Potency [5] | Potency [6] | Potency [7] | Potency [8] | Potency [9] | outcome [10]

CC(C(=O)c1ccccc1)N(C)C (stereo not given)
inactive: Potency [1] | Potency [2] | Potency [3] | max response [4] 2.47% | Potency [5] | Potency [6] | Potency [7] | Potency [8] | Potency [9] | outcome [10]

CC1=NNC(=O)N(/N=C/c2cccnc2)C1
inactive: Potency [1] | Potency [2] | Potency [3] | max response [4] 3.94% | Potency [5] | Potency [6] | Potency [7] | Potency [8] | Potency [9] | outcome [10]

Cc1nc(N)nc(N)n1
inactive: Potency [1] | Potency [2] | Potency [3] | max response [4] -3.78% | Potency [5] | Potency [6] | Potency [7] | Potency [8] | Potency [9] | outcome [10]

CC(N)=S
inactive: Potency [1] | Potency [2] | Potency [3] | max response [4] 1.38% | Potency [5] | Potency [6] | Potency [7] | Potency [8] | Potency [9] | outcome [10]

O=C1CN=C(c2ccccc2)c2cc([N+](=O)[O-])ccc2N1
inactive: Potency [1] | Potency [2] | Potency [3] | max response [4] -17.7% | Potency [5] | Potency [6] | Potency [7] | Potency [8] | Potency [9] | outcome [10]

CCCCN(CCCCO)N=O
inactive: Potency [1] | Potency [2] | Potency [3] | max response [4] 3.79% | Potency [5] | Potency [6] | Potency [7] | Potency [8] | Potency [9] | outcome [10]

C=CC1CC=CCC1 (stereo not given)
inactive: Potency [1] | Potency [2] | Potency [3] | max response [4] 3.23% | Potency [5] | Potency [6] | Potency [7] | Potency [8] | Potency [9] | outcome [10]

O=C(CCN1CC1)OCC(CO)(COC(=O)CCN1CC1)COC(=O)CCN1CC1
inactive: Potency [1] | Potency [2] | Potency [3] | max response [4] 0.103% | Potency [5] | Potency [6] | Potency [7] | Potency [8] | Potency [9] | outcome [10]

ClCC(Cl)Cl
inactive: Potency [1] | Potency [2] | Potency [3] | max response [4] -2.64% | Potency [5] | Potency [6] | Potency [7] | Potency [8] | Potency [9] | outcome [10]

CCOC(=O)N(C)C(=O)CSP(=S)(OCC)OCC
inactive: Potency [1] | Potency [2] | Potency [3] | max response [4] -10% | Potency [5] | Potency [6] | Potency [7] | Potency [8] | Potency [9] | outcome [10]

ClCCCN1CCN(c2cccc(Cl)c2)CC1
inactive: Potency [1] | Potency [2] | Potency [3] | max response [4] -25.9% | Potency [5] | Potency [6] | Potency [7] | Potency [8] | Potency [9] | outcome [10]

Nc1cc2c3c(c1)C(c1ccccc1)=N[C@@H](NC(=O)c1cccnc1)C(=O)N3CC2
inactive: Potency [1] | Potency [2] | Potency [3] | max response [4] -6.57% | Potency [5] | Potency [6] | Potency [7] | Potency [8] | Potency [9] | outcome [10]

Cc1nnc2n1-c1sc(CCC(=O)N3CCOCC3)cc1C(c1ccccc1Cl)=NC2
inactive: Potency [1] | Potency [2] | Potency [3] | max response [4] -16.7% | Potency [5] | Potency [6] | Potency [7] | Potency [8] | Potency [9] | outcome [10]

CC(CCc1ccccc1)NC(C)C(O)c1ccc(O)cc1 (stereo not given)
inactive: Potency [1] | Potency [2] | Potency [3] | max response [4] -21.9% | Potency [5] | Potency [6] | Potency [7] | Potency [8] | Potency [9] | outcome [10]

Nc1cnn(-c2ccccc2)c(=O)c1Cl
inactive: Potency [1] | Potency [2] | Potency [3] | max response [4] 20.5% | Potency [5] | Potency [6] | Potency [7] | Potency [8] | Potency [9] | outcome [10]

CC(Cl)(Cl)[N+](=O)[O-]
inactive: Potency [1] | Potency [2] | Potency [3] | max response [4] 2.41% | Potency [5] | Potency [6] | Potency [7] | Potency [8] | Potency [9] | outcome [10]

O=[N+]([O-])c1ccc(CBr)cc1
inactive: Potency [1] | Potency [2] | Potency [3] | max response [4] 12.7% | Potency [5] | Potency [6] | Potency [7] | Potency [8] | Potency [9] | outcome [10]
